{"source": "PubChem BioAssay (NCATS)", "note": "Activity calls are given as the source filed them. The rule behind the calls is not given here. Potency is the fitted concentration of half-maximal effect."}
{"tested_on": "HIV-1 nucleocapsid protein NCp7 (binding to TG oligonucleotide)", "assay": "HIV Nucleocapsid (AID 346);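 note: potency is for inhibitors that block NC binding and lower polarization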", "settings": "HIV-1 NC / fluorescein-TGTGTGTG probe, fluorescence polarization", "method": "NCGC Assay Overview: HIV-1 nucleocapsid protein (HIV-1 NC) is a small (6.5 kDa) basic zinc-finger protein which participates in packaging of viral genomic RNA. The spacing and metal-chelating residues (3 Cys, 1 His) of the Cys-X2-Cys-X4-His-X4-Cys Zn fingers are conserved among all known retroviruses (J. Med. Chem. 1998, 41, 1371-1381). HIV-1 NC was assayed for its binding to the consensus sequence single-stranded 5'-TGTGTGTG. […] High salt was included to increase the stringency of binding and inhibitor screen. Reducing agents and zinc were present to stabilize the nucleocapsid zinc-finger protein.\nNCGC Assay Protocol Summary: Buffer. Hepes pH 7.5, 250mM NaCl, 1uM ZnCl2. 0.004% polyethylene glycol 20000. TCEP (100 uM) and 2-Mercaptoethanol (5 mM), added fresh the day of the experiment. Reagents/Controls. 10 nM TG4xF only in columns 3 and 4 as negative control. 10 nM TG4xF/100 nM HIV-1 NC in columns 1, 2, 5-48. Titration of control compound NSC-13778 (from 20 mM, then 1:2) pin-transferred to column 2. Assay Steps. Two uL of reagents were dispensed to 1536-well Kalypsys black plates. The plates were centrifuged for 1 min at 1000 rpm. Compounds and controls (20 nL) were transferred via Kalypsys PinTool. The plates were incubated for 1 hr at room temperature, and then read on ViewLux (Perkin-Elmer). High-throughput CCD imager using fluorescein polarization filter set and 45 seconds exposure time."}
{"smiles": "O=C(c1cnccn1)N1CCC2(CCCN(c3ncccn3)C2)CC1", "Potency": "> 20 µM (inactive)"}
{"smiles": "O=C(c1ccncc1)N1CCC[C@@]2(CCN(Cc3ccncc3)C2)C1", "Potency": "> 20 µM (inactive)"}
{"smiles": "COc1ccc(NC(=O)N2CC3(CCN(C(=O)c4ccncc4)CC3)C2)cc1", "Potency": "> 20 µM (inactive)"}
{"smiles": "COc1ccc(C(=O)N2CCC3(CC2)CN(CC(C)C)C3)cc1", "Potency": "> 20 µM (inactive)"}
{"smiles": "O=C(c1ccncc1)N1CCC2(CC1)CN(Cc1cc(C(F)(F)F)cc(C(F)(F)F)c1)C2", "Potency": "> 20 µM (inactive)"}
{"smiles": "Cc1ccccc1-c1cc(NCc2cccnc2)ncn1", "Potency": "> 20 µM (inactive)"}
{"smiles": "CC(C)NC(=O)N1CC[C@@]2(CCCN(S(C)(=O)=O)C2)C1", "Potency": "> 20 µM (inactive)"}
{"smiles": "COc1ccc2[nH]cc(CCNc3ccnc(-c4ccccc4Cl)n3)c2c1", "Potency": "> 20 µM (inactive)"}
{"smiles": "Cc1nc2cnc(Oc3ccccc3)nc2n(CCC#N)c1=O", "Potency": "> 20 µM (inactive)"}
{"smiles": "COC(=O)N1CCC2(CCN(C(=O)Nc3cccc(C#N)c3)CC2)CC1", "Potency": "> 20 µM (inactive)"}
{"smiles": "O=C(c1ccncc1)N1CCC2(CC1)CN(c1cccc(-c3ccccc3)c1)C2", "Potency": "> 20 µM (inactive)"}
{"smiles": "COc1cccc(Cn2c(=O)c(C)nc3cnc(N4CCOCC4)nc32)c1", "Potency": "> 20 µM (inactive)"}
{"smiles": "COC(=O)N1CCC2(CCN(C(=O)Nc3ccc(OC)cc3)CC2)CC1", "Potency": "> 20 µM (inactive)"}
{"smiles": "COc1ccc(-c2nc3cnc(OC)nc3n(Cc3cccc(OC)c3)c2=O)cc1", "Potency": "> 20 µM (inactive)"}
{"smiles": "O=C(c1ccncc1)N1CCC2(CC1)CN(c1ncccn1)C2", "Potency": "> 20 µM (inactive)"}
{"smiles": "COc1ccc(Oc2ncc3ncc(=O)n(C4CC4)c3n2)cc1", "Potency": "> 20 µM (inactive)"}
{"smiles": "Cn1c(=O)c(-c2cccc(F)c2)nc2cncnc21", "Potency": "> 20 µM (inactive)"}
{"smiles": "COc1ccc(C(=O)N2CCC[C@@]3(CCN(Cc4ccccc4OC)C3)C2)cc1", "Potency": "> 20 µM (inactive)"}
{"smiles": "O=c1c(-c2cc(F)cc(F)c2)nc2cnc(N3CCOCC3)nc2n1Cc1cccs1", "Potency": "> 20 µM (inactive)"}
{"smiles": "COc1ccccc1-c1cncnc1NCc1ccccc1", "Potency": "> 20 µM (inactive)"}
{"smiles": "COc1ccc(CNc2cc(-c3ccccc3C)ncn2)c(OC)c1", "Potency": "> 20 µM (inactive)"}
{"smiles": "CN(C)Cc1ccccc1-c1nccc(N(C)C)n1", "Potency": "> 20 µM (inactive)"}
{"smiles": "O=C(c1ccncc1)N1CCC[C@@]2(CCN(c3ncccn3)C2)C1", "Potency": "> 20 µM (inactive)"}
{"smiles": "Cc1cnc(CNc2cc(-c3ccccc3C(F)(F)F)ncn2)cn1", "Potency": "> 20 µM (inactive)"}
{"smiles": "O=c1c(-c2cccs2)nc2cncnc2n1-c1ccccc1", "Potency": "18.2 µM (inactive)"}
{"smiles": "O=c1c(-c2ccccc2)nc2cnc(N3CCOCC3)nc2n1C[C@H]1CCCO1", "Potency": "> 20 µM (inactive)"}
{"smiles": "CC(C)CN1CCC2(CC1)CCN(S(=O)(=O)c1ccccc1)CC2", "Potency": "> 20 µM (inactive)"}
{"smiles": "Cc1cccc(CNc2cc(-c3ccccc3C)ncn2)c1", "Potency": "> 20 µM (inactive)"}
{"smiles": "CN(C)C(=O)c1ccc(-c2ccc3ncnc(NCc4cccnc4)c3c2)cc1", "Potency": "> 20 µM (inactive)"}
{"smiles": "O=c1c(-c2ccc(Cl)cc2)nc2cnc(Nc3ccccc3)nc2n1C1CC1", "Potency": "> 20 µM (inactive)"}
{"smiles": "COc1ccc(C(=O)N2CCC3(CCCN(c4ccc(-c5ccccc5)cc4)C3)CC2)cc1", "Potency": "> 20 µM (inactive)"}
{"smiles": "COc1cccc(Nc2ncc3nc(-c4cccs4)c(=O)n(-c4ccccc4)c3n2)c1", "Potency": "6.57 µM (active)"}
{"smiles": "COc1ccc(NC(=O)N2CCC3(CC2)CCN(C(=O)c2ccncc2)CC3)cc1", "Potency": "> 20 µM (inactive)"}
{"smiles": "COc1ccc(Oc2ncc3nc(-c4ccccc4)c(=O)n(C[C@H]4CCCO4)c3n2)cc1", "Potency": "> 20 µM (inactive)"}
{"smiles": "O=C(c1ccncc1)N1CCC[C@@]2(CCN(c3ccncc3)C2)C1", "Potency": "> 20 µM (inactive)"}
{"smiles": "COc1ccccc1CCn1c(=O)c(-c2ccc(Cl)cc2)nc2cncnc21", "Potency": "> 20 µM (inactive)"}
{"smiles": "COc1ccc(-c2nc3cnc(N4CCNCC4)nc3n(CCC#N)c2=O)cc1", "Potency": "> 20 µM (inactive)"}
{"smiles": "COCCNc1cc(-c2c(C)noc2C)ncn1", "Potency": "> 20 µM (inactive)"}
{"smiles": "CN(C)C(=O)c1ccc(-c2cncnc2NCc2ccccc2)cc1", "Potency": "> 20 µM (inactive)"}
{"smiles": "COCCn1c(=O)c(-c2ccccc2)nc2cnc(N(C)C)nc21", "Potency": "> 20 µM (inactive)"}
